VDR inh – blocks the human vitamin D receptor; P11473; VDR-SRC2-3 peptide fluorescence polarization, 2 h; Potency, µM, without a hit: max response, negative = inhibition, usual class: inhibitors; 400,000 compounds, 0.93% hits; further: on the % scale 0 is the no-effect control and ±100 the full control effect
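Fluorescence polarization assay measuring small-molecule disruption of VDR binding to the coregulator peptide SRC2-3. Compounds were pin-transferred (23 nl) into the reagent mix and incubated 2 h at room temperature before reading.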
HP1b chromo inh – inhibitors of HP1-beta chromodomain binding to methylated histone tails | AlphaScreen HP1-beta / biotin-H3K9me3 peptide binding | Potency, µM (doses to about 114 µM), for the others: at the highest dose activity change, negative = inhibition, hits mostly inhibitors | 390,000 compounds, 0.56% hits; further: nearly all actives have a fitted effect of over 70% in size
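Compound inhibition of the preformed complex between 50 nM HP1-beta and 50 nM biotinylated H3K9me3 peptide was read by AlphaScreen. Buffer was PBS pH 7.4 with 0.01% Tween-20. Incubations ran 30 min at room temperature, with 10 ug/mL donor/acceptor beads.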
L3MBTL1 inh – blocks human L3MBTL1; Q9Y468; AlphaScreen L3MBTL1–H3K9me1 peptide binding; Potency, µM (top dose mostly 57.1 µM), for inactives: at the top dose activity, negative = inhibition, hits mostly inhibitors; 230,000 compounds, 0.66% hits; AID 485360; further: on the % scale 0 is the no-effect control and ±100 the full control effect; nearly all actives have a fitted effect of over 60% in size
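Displacement of a biotinylated histone H3(1-15) peptide monomethylated at Lys9 (75 nM) from L3MBTL1 (50 nM) was measured by AlphaScreen after a 30 min room-temperature compound incubation; cefsulodin titration served as intraplate control.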
PLK1 PBD inh – inhibitors of human PLK1 polo-box domain binding. Plk1 PBD binding of FITC phosphopeptide, fluorescence polarization. Potency, µM, inactives show max response, negative = inhibition, usual class: inhibitors. 360,000 compounds, 2.8% hits; further: series mostly up to about 57 µM; on the % scale 0 is the no-effect control and ±100 the full control effect; nearly all actives have a fitted effect of over 65% in size
BAZ2B block – inhibitors of human BAZ2B bromodomain; 360,000 compounds, 4.4% hits; AID 504333; Potency, µM (top dose mostly 114 µM), for the others: top-dose activity change, negative = inhibition, hits mostly inhibitors; AlphaScreen BAZ2B-H3K14Ac peptide displacement; Q9UIF8; further: on the % scale 0 is the no-effect control and ±100 the full control effect; nearly all actives have a fitted effect of over 60% in size
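Protein-peptide AlphaScreen: BAZ2B 50 nM, b-H3K14Ac 50 nM, 1x PBS pH 7.4 + 0.01% Tween-20. Preincubation 30 min RT; cpd 30 min RT (top 110 uM); beads 20 min RT, light-protected.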
JMJD2A Tudor – JMJD2A Tudor domain (human) inhibition | O75164 | 390,000 compounds, 4.4% hits | AlphaScreen JMJD2A-Tudor / H3K4me3 peptide binding | Potency, µM (doses to about 114 µM), without a hit: at the top dose activity change, negative = inhibition, most hits filed as inhibitors | AID 504339; further: on the % scale 0 is the no-effect control and ±100 the full control effect; nearly all actives have a fitted effect of over 50% in size
Numbers without * were called inactive; ! = a repeat was not active; [ ] = remark or other dose. Compounds with a hit are over-represented: about 6.9% of the library has one in this group of screens. The call rests on the fitted dose curve; in most records, active means well fitted curve in the direction sought with a large enough effect; inconclusive means small, poorly fitted or top-dose-only effect, or another doubt; inactive means no such curve, though single readings can be large; an effect the other way counts as inactive or inconclusive. Potency means the concentration at half of the fitted maximal effect.

What do the screens show for `COc1ccc(C(CCN2CCCCC2)c2c(OC)cc(OC)c3c(-c4ccccc4)cc(=O)oc23)cc1` (stereo unspecified)?
VDR inh: -17%; HP1b chromo inh: 2%; PLK1 PBD inh: -5%; BAZ2B block: -25%; JMJD2A Tudor: inconclusive

How did Cc1c(C(=O)O)cnc2c([N+](=O)[O-])cnn12 do in these assays?
VDR inh: 35µM*; HP1b chromo inh: -1%; L3MBTL1 inh: inconclusive; PLK1 PBD inh: 3.4µM*; BAZ2B block: -26%; JMJD2A Tudor: 8.9µM*

How did CCN(CC)c1ccc(C(=S)NC2CCCCC2)cc1 do in these assays?
VDR inh: inconclusive; HP1b chromo inh: 32µM*; L3MBTL1 inh: -19%; PLK1 PBD inh: 24µM*; BAZ2B block: 22µM*; JMJD2A Tudor: inconclusive

Results for COC(=O)C1=C(C)N(C)C(=O)/C1=C\c1ccco1 ?
VDR inh: -16%; HP1b chromo inh: -7%; L3MBTL1 inh: -7%; PLK1 PBD inh: -3%; BAZ2B block: inconclusive; JMJD2A Tudor: -22%

What do the screens show for `Cc1cccc(N2C(=O)CC(Sc3nnc(C)s3)C2=O)c1` (stereo unspecified)?
VDR inh: -18%; HP1b chromo inh: -2%; L3MBTL1 inh: -3%; PLK1 PBD inh: 30µM*; BAZ2B block: -4%; JMJD2A Tudor: -13%

What do the screens show for `O=[S+]([O-])(c1ccc(N2CCOCC2)nc1)N1CCN([S+](=O)([O-])c2c(F)cccc2F)CC1`?
JMJD2A Tudor: -21%

Results for Cc1c(NC(=O)c2cc(-c3ccc(F)cc3)on2)c(=O)n(-c2ccccc2)n1C ?
VDR inh: 6%; HP1b chromo inh: 4%; PLK1 PBD inh: inconclusive; BAZ2B block: 1%; JMJD2A Tudor: 79µM*!

Results for N#CC1=C(SCc2ccccc2)NC(=O)CC1c1ccc(O)cc1 (stereo unspecified) ?
VDR inh: -1%; HP1b chromo inh: 10%; L3MBTL1 inh: -5%[11.4 µM]; PLK1 PBD inh: -2%; BAZ2B block: 6%; JMJD2A Tudor: -12%

How did Cc1cc(C)cc(N2C(=O)CC(c3ccc(C(F)(F)F)cc3)C3=C2COC3=O)c1 (stereo unspecified) do in these assays?
VDR inh: 4%; HP1b chromo inh: 21%; BAZ2B block: -19%; JMJD2A Tudor: -2%

How did COc1cc(/C=N\NC(=O)c2ccc(-c3ccccc3)cc2)ccc1OCC(N)=O do in these assays?
VDR inh: 2%; HP1b chromo inh: 11%; PLK1 PBD inh: 0%; BAZ2B block: -2%; JMJD2A Tudor: 89µM*

Results for CCOc1cccc(OCCCCN2CCCCC2)c1 ?
VDR inh: 4%; HP1b chromo inh: inconclusive; L3MBTL1 inh: -4%; PLK1 PBD inh: -1%; BAZ2B block: inconclusive; JMJD2A Tudor: inconclusive

Results for COc1cc(OC)c(OC)cc1CNc1cc(C)ccc1OC ?
VDR inh: 17%; HP1b chromo inh: inconclusive; L3MBTL1 inh: inconclusive; PLK1 PBD inh: -4%; JMJD2A Tudor: 40µM*

What do the screens show for `CC1(C)C2CCC(C2)C1(C)NC(=O)CNCC1CCCCC1` (stereo unspecified)?
VDR inh: 17%; HP1b chromo inh: inconclusive; L3MBTL1 inh: -3%; PLK1 PBD inh: -5%; JMJD2A Tudor: inconclusive

How did CCOc1ccc(C2c3c(oc4cc(C)c(C)cc4c3=O)C(=O)N2c2ccccn2)cc1 (stereo unspecified) do in these assays?
VDR inh: -1%; HP1b chromo inh: 23%; BAZ2B block: 1%[57.1 µM]; JMJD2A Tudor: -14%

Results for NC(=O)c1cc2c3ccccc3ccn2c1-c1ccccc1 ?
VDR inh: inconclusive; HP1b chromo inh: inconclusive; PLK1 PBD inh: inconclusive; BAZ2B block: 32µM*; JMJD2A Tudor: 32µM*

Results for CCN(CC)c1ccc2c(c1)CCCN2 ?
L3MBTL1 inh: -9%; BAZ2B block: 45µM*

How did CC(=O)c1c(C)[nH]c(C(=O)OCc2cccc(C)c2)c1C do in these assays?
VDR inh: -13%; HP1b chromo inh: -1%; PLK1 PBD inh: -7%; BAZ2B block: 50µM*; JMJD2A Tudor: -10%

What do the screens show for `COc1ccc(CN2CCN(c3cccc(C)c3C)CC2)cc1OC`?
VDR inh: -13%; HP1b chromo inh: 17%; PLK1 PBD inh: -4%; BAZ2B block: 56µM*; JMJD2A Tudor: 7%

Results for COc1cc([N+](=O)[O-])ccc1NC(=S)NNC(=O)CCC(=O)Nc1ccccc1Cl ?
VDR inh: -10%; HP1b chromo inh: -18%; PLK1 PBD inh: -23%; BAZ2B block: -21%; JMJD2A Tudor: inconclusive

How did Cc1ccc(N2C(=O)C(Cl)=C(N3CCN(C)CC3)C2=O)c(C)c1 do in these assays?
VDR inh: inconclusive; HP1b chromo inh: 52%; L3MBTL1 inh: 7%; PLK1 PBD inh: -29%; BAZ2B block: 3%; JMJD2A Tudor: -16%

Results for O=C(CCCl)Nc1cccc2cccnc12 ?
VDR inh: -9%; HP1b chromo inh: 68%; JMJD2A Tudor: 79µM*

What do the screens show for `NC(=O)c1nc(Nc2ccccc2)sc1NC(=O)c1ccccc1Br`?
VDR inh: 4%; HP1b chromo inh: 14%[57 µM]; BAZ2B block: 6%; JMJD2A Tudor: -11%

How did COc1cccc(CNC(=O)c2cnc(N3CCCC3)nc2C)c1 do in these assays?
VDR inh: -10%; HP1b chromo inh: 42%; BAZ2B block: -9%; JMJD2A Tudor: -7%

Results for CC(=O)OCCn1c2nc(=O)[nH]c(=O)c-2nc2cc(C)c(C)cc21 ?
VDR inh: -18%; HP1b chromo inh: 27%; L3MBTL1 inh: -10%; PLK1 PBD inh: 0.84µM*; BAZ2B block: 7%; JMJD2A Tudor: -24%

What do the screens show for `COC(=O)Cc1nnc(SCC(=O)Nc2ccccc2)c2ccccc12`?
VDR inh: 79µM*; HP1b chromo inh: 61%; PLK1 PBD inh: -1%; BAZ2B block: -24%; JMJD2A Tudor: 11%

What do the screens show for `Cc1cc(OCCn2ccnc2)ccc1C(C)C`?
VDR inh: 12%; HP1b chromo inh: 50µM*; L3MBTL1 inh: 10%; PLK1 PBD inh: 0%; BAZ2B block: 45µM*; JMJD2A Tudor: 3.2µM*

What do the screens show for `CSc1ncc(C(=O)Nc2c(C)cccc2C)c(-c2ccccc2)n1`?
VDR inh: 11%; HP1b chromo inh: 17%; BAZ2B block: -6%; JMJD2A Tudor: -32%

Results for Clc1ccccc1-c1nnn(Cc2ccc(-c3nn[nH]n3)cc2)n1 ?
VDR inh: -22%; HP1b chromo inh: -14%; L3MBTL1 inh: -5%[11.4 µM]; PLK1 PBD inh: 27µM*; BAZ2B block: -29%; JMJD2A Tudor: 14%[11.4 µM]

What do the screens show for `O=C(NCc1ccco1)c1cc2cc(Br)ccc2o1`?
VDR inh: 89µM*; HP1b chromo inh: inconclusive; PLK1 PBD inh: 11µM*; BAZ2B block: inconclusive; JMJD2A Tudor: inconclusive

Source: PubChem (National Center for Advancing Translational Sciences (NCATS))
